ATXN viability – Viability Counterscreen for Primary qHTS for Inhibitors of ATXN expression | 400,000 compounds, 0.49% hits | Potency, µM (titrated, usually from 56.7 µM), hits mostly cytotoxic | S2 cells (HEK-293 line with an ATXN2-luciferase reporter) viability, CellTiter-Fluor protease fluorescence, 24 h; also: nearly all actives have a fitted effect of over 40% in size
Gal4-VP16 FLuc – VP16 counterscreen qHTS for inhibitors of ROR gamma transcriptional activity; Drosophila S2 Gal4-VP16 UAS-luciferase, luminescence, 20 h; Potency, µM (highest dose often 53.6 µM), without a hit: at the highest dose activity, negative = inhibition, usual class: inhibitors; 310,000 compounds, 3.5% hits;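 also: Gal4-VP16 expression switched on by copper sulfate through the metallothionein promoter; % is scaled to controls: 0 for no effect and ±100 for the full control effect; nearly all actives have a fitted effect of over 50% in size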
ATXN2 expr inh – Primary qHTS for Inhibitors of ATXN expression. AID 1745845, 2022. 360,000 compounds, 0.72% hits. HEK-293 ATXN2-luciferase reporter, luminescence, 24 h. Potency, µM (doses to about 57 µM), without a hit: at the top dose activity change, negative = inhibition, usual class: inhibitors; also: % is scaled to controls: 0 for no effect and ±100 for the full control effect; nearly all actives have a fitted effect of over 55% in size
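ATXN2-luciferase reporter cells (luciferase flanked by upstream and downstream ATXN2 gene portions) were treated 24 h at 37 °C with compounds at up to 57 uM. SteadyGlo luminescence gave expression; GF-AFC fluorescence gave viability.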
RORg inh – qHTS for inhibitors of ROR gamma transcriptional activity; Drosophila S2 Gal4-RORgamma UAS-luciferase reporter, 20 h; 310,000 compounds, 5.4% hits; Potency, µM (series often up to 53.6 µM), for the others: at the top dose activity change, negative = inhibition, most hits filed as inhibitors; Nuclear receptor ROR-gamma (Mus musculus), P51450; also: % is scaled to controls: 0 for no effect and ±100 for the full control effect; nearly all actives have a fitted effect of over 60% in size
Target sequence (P51450 whole entry, looked up, the tested form may be a part): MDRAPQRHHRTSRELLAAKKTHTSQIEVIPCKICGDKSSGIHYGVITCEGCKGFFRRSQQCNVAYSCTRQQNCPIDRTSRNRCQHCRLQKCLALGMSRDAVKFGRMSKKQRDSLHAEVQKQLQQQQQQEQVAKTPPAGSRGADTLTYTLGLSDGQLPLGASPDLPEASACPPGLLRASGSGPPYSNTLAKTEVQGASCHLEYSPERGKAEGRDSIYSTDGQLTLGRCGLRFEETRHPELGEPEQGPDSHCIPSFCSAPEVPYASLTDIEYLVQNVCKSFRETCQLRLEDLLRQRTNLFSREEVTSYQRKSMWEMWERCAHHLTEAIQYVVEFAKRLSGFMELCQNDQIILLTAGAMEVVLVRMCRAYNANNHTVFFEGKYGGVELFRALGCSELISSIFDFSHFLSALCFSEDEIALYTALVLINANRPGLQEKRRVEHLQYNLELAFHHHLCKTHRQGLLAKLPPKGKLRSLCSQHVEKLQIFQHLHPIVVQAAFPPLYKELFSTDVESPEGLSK
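Luminescence from a UAS-regulated Photinus luciferase reporter in stably transfected Drosophila Schneider cells is measured; decreased signal marks ROR gamma inhibition. Fusion expression is induced by 700 uM copper sulfate for 20 hr.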
TGFb inhibitor – qHTS for Inhibitors of TGF-b; HepG2 CAGA-GFP TGF-b/SMAD3 reporter, GFP fluorescence, 18 h; TGF-beta stimulated, 500 pg/mL final; Potency, µM (series often up to 46.1 µM), for the others: at the top dose activity, negative = inhibition, actives largely listed as inhibitors; 410,000 compounds, 1.2% hits; also: % is scaled to controls: 0 for no effect and ±100 for the full control effect; nearly all actives have a fitted effect of over 65% in size
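GFP signal (ex488/em500-530) from TGF-beta-stimulated HEPG2 CAGA-GFP cells, 500 pg/mL final, 18 h at 37 degrees C in DMEM plus 1% FBS, normalized to unstimulated and DMSO-stimulated controls.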
HepG2 viability – qHTS for Inhibitors of TGF-b: Cytotox Counterscreen | 410,000 compounds, 0.76% hits | HepG2 CAGA-GFP viability, ATP luminescence, 18 h | AID 588856, 2011 | Potency, µM (top dose mostly 46.1 µM), for the others: top-dose activity change, negative = cytotoxicity, most hits filed as cytotoxic
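HepG2 CAGA-GFP cells (1000/well, DMEM with 1% FBS) received compound, then TGF-beta at 500 pg/mL final, and were incubated 18 hours at 37 degrees C. Viability was read by CellTiter-Glo luminescence. Media-only wells were set as complete cell-killing and DMSO as no toxicity.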
Active calls of the source: *; i = inactive; ? = inconclusive; nt = no result shown; [ ] = remark or other dose. Only some compounds are listed: those with a hit (about 6.3% of all), similar ones and a draw of the others. Calls follow the shape of the dose curve; as a rule, active = well fitted curve in the direction sought with a large enough effect; inconclusive = small, poorly fitted or top-dose-only effect, or another doubt; inactive = no such curve, though single readings can be large; an effect the other way counts as inactive or inconclusive. Potency is read from the fitted curve at half-maximal effect.

SMILES	ATXN viability	Gal4-VP16 FLuc	ATXN2 expr inh	RORg inh	TGFb inhibitor	HepG2 viability
CC(C)(C)C(=O)C(Cl)C(=O)Nc1ccccc1 (stereo not drawn)	i	?	nt	-18.6%	?	8.91µM*
COc1cc2c(cc1OC)C(c1ccc(F)cc1)N(c1cccc(C#N)c1)C(=O)C2 (stereo not drawn)	i	nt	0.1%	nt	13.3%	-1.4%
COC(=O)CSc1nnc([C@H](CC(C)C)NC(=O)OC(C)(C)C)o1	i	-1.9%	-4.3%	-8.1%	-4.3%	0.5%
COc1ccc(-c2ccc(CCC(=O)O)n2CC(=O)Nc2cccc(OC)c2)cc1	i	1.5%	2.1%	15.6%	19.3%	0.1%
COc1cccc(C(=O)Nc2cccc(-c3nnc(-c4ccccc4)o3)c2)c1	i	nt	2.9%	nt	-2.6%	-13.4%
CCOc1ccccc1NC(=O)NNS(=O)(=O)c1cc(C)ccc1C	i	-0.6%	-6.4%	-3.9%	-2.0%	-3.4%
CN1CCN(Cc2cc(Cl)c3cccnc3c2OC(=O)c2cccs2)CC1	?	12.6µM*	?	4.47µM*	-79.0%	-72.8%
CCc1nc2c(OCCn3cccc3)cccn2c1N(C=O)Cc1ccccc1	i	nt	-1.6%	nt	-2.6%	-21.5%
O=S(=O)(CCNCc1ccccc1)NC1CCCCC1	i	nt	3.1%	nt	-6.0%	-0.9%
COc1ccc(C)c2sc(NNC(=O)COc3ccccc3)nc12	nt	-3.9%	nt	7.08µM*	nt	nt
COc1ccccc1-c1cn[nH]c(=S)n1	i	?	?	8.91µM*	-26.5%	-15.1%
CC(C)c1ccc(NC(=S)NC2CCN(Cc3ccccc3)CC2)cc1	i	?	0.3%	15.8µM*	?	-120.0%
C=C1SC(Nc2c(C)cccc2C)=NC12CCCCC2	i	2.24µM*	-32.8%	3.98µM*	?	-32.2%
O=C(NCCc1ccc(Cl)cc1)c1ccc(Cn2c(=O)c3cccn3c3cccnc32)cc1	nt	nt	nt	nt	11.2µM*	-59.6%
CN(C)Cc1c(-c2ccc(Cl)cc2)nc2ccccn12	i	?	52.3%	-41.2%	-1.7%	-1.6%
Cc1ccc(-n2c(O)c(/C=N/NC(=O)C3COc4ccccc4O3)c3ccccc3c2=O)cc1 (stereo not drawn)	i	3.16µM*	?	3.98µM*	?	-39.5%
CC(=O)c1ccc(NC(=O)CC2Oc3ccc(C)cc3NC2=O)cc1 (stereo not drawn)	nt	nt	nt	nt	0.0%	3.8%
CCOc1cc(-c2nccc3cc(OC)c(OC)cc23)cc(OCC)c1OCC	?	5.62µM*	?	8.91µM*	?	-39.5%
O=C(NCCc1ccccc1)c1ccc2c(c1)OCCO2	i	1.26µM*	2.51µM*	1.41µM*	11.6%	-21.4%
CN(C)CCCN(C(=O)c1cc2cc([N+](=O)[O-])ccc2s1)c1nc2cc3c(cc2s1)OCCO3	20µM*	nt	?	nt	?	-97.9%
COCCn1c(=S)[nH]c2sc3c(c2c1=O)CCCC3	?	2.24µM*	7.1%	3.98µM*	4.0%	-20.2%
COc1ccc(CNc2nc3ccccc3n2Cc2ccc(Cl)cc2)cc1OC	i	?	-25.6%	39.2%	14.1µM*	-35.6%
c1ccc(-n2ncc3c(NC4CCCCCC4)ncnc32)cc1	i	-5.6%	46.1%	-6.0%	-15.8%	-24.1%
CCOc1ccc(NC(=O)c2nn(-c3ccc(OC)cc3OC)c(=O)c3ccccc23)cc1	nt	13.3%	nt	0.9%	nt	nt
COc1ccc(CCNc2cc(N3CCN(C(=O)c4ccccc4F)CC3)ccc2[N+](=O)[O-])cc1OC	i	10µM*	-19.0%	42.0%	-10.2%	-13.8%
S=c1[nH]nc(Cc2ccccc2)n1-c1ccc(Cl)cc1	i	?	8.4%[11.3 µM]	2.24µM*	-6.8%	7.4%
COc1ccc(/C=C/C(=O)c2ccc(O)cc2)cc1COc1ccc(F)cc1	i	-10.9%	?	-22.4%	?	15.8µM*
NC(c1csc(Nc2nncc3ccccc23)n1)C1CCCCC1 (stereo not drawn)	?	nt	?	nt	?	-97.2%

High-throughput results: PubChem BioAssay, National Center for Advancing Translational Sciences (NCATS)
